Among all 5,500 compounds or so, about 2,000 (36%) were called active. Roughly 18% stayed inconclusive and do not appear here. Cut-off read from the data, not from the text of the source: active = normalized growth mostly below about 0.91 (no sharp cut-off); inconclusive = no clear call, values can overlap the other calls; inactive = mostly above about 0.92. This is one part of the list.
Assay: chemical genetic growth profiling, strain panel (AID 1159580);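 note: tested at 20 µM; growth read once vehicle control cultures reached saturation at 30 °C; 1 = growth at the plate median or of vehicle wells; lower values mean less growth of the strain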
Details: S. cerevisiae deletion strains, growth OD
[1] = locus YAL040C, strain CLN3, active compounds read low
[2] = locus YCL061C, strain MRC1 (second series), active compounds read low
[3] = locus YDR363W, strain ESC2, active compounds read low
[4] = locus YER002W, strain NOP16, active compounds read low
[5] = locus YGR229C, strain SMI1, active compounds read low
[6] = locus YJR075W, strain HOC1, active compounds read low
[7] = locus YMR307W, strain GAS1, active compounds read low
[8] = locus YNL153C, strain GIM3, active compounds read low
[9] = locus YNL175C, strain NOP13, active compounds read low
[10] = locus YNL197C, strain WHI3, active compounds read low
[11] = locus YNL224C, strain SQS1, active compounds read low
[12] = locus YNL322C, strain KRE1, active compounds read low
[13] = locus YOR083W, strain WHI5 (second series), active compounds read low
[14] = locus YPL055C, strain LGE1, active compounds read low

Measured: normalized growth

CN1CCN(CC/C=C2/c3ccccc3Sc3ccc(S(=O)(=O)N(C)C)cc32)CC1
inactive: [1] 0.997 | [2] 1 | [3] 0.983 | [4] 1.03 | [5] 0.99 | [6] 0.993 | [7] 0.999 | [8] 1.02 | [9] 1.03 | [10] 1.02 | [11] 1.04 | [12] 0.967 | [13] 1.05 | [14] 0.989

CN(C)S(=O)(=O)c1ccc2c(c1)/C(=C/c1cc3c([nH]1)CCCC3)C(=O)N2
inactive: [1] 1.07 | [2] 0.995 | [3] 0.983 | [4] 0.983 | [5] 0.972 | [6] 1.01 | [7] 0.996 | locus YNL128W, strain TEP1, active compounds read low 0.982 | [8] 0.977 | [9] 0.976 | [10] 0.995 | [11] 0.983 | [12] 0.983 | [13] 1 | [14] 0.985

From PubChem BioAssay AID1159580 (chemical genetic matrix, 2015)
